This passage reports remaining activity results from PubChem BioAssay.

The structures appear in SMILES notation. Activity calls are given as the source filed them. How the calls were made is not given here.

Broadly, the remaining activity is the signal under treatment as a percentage of the control signal.

In this assay the test system is Aerobactin synthetase IucA (Klebsiella pneumoniae, hypervirulent). Put plainly: biochemical IucA inhibition screen of LOPAC library by absorbance (AID 1346212).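 Further: 100% = no compound wells and 0% = no enzyme wells.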 The following applies: IucA enzyme assay, absorbance (OD) readout; stronger effect = lower value;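 tested at 8 µM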.
Consider `NCCC1CCCC(CCN)N1` (centres undefined), for which the remaining activity was 115% (inactive).
The figure for `Cn1cnc2c(NCc3ccccc3)nc(NCCO)nc21` is 119% (inactive); for `COc1ccc(C(=O)NCc2cccnc2)cc1C(=O)NCc1cccnc1` it is 103% (inactive); for `COc1cc(CC(=O)O)ccc1O` it is 83.1% (inactive).
`O=C(Nc1cccc(C(=O)Nc2ccc(S(=O)(=O)O)c3cc(S(=O)(=O)O)cc(S(=O)(=O)O)c23)c1)Nc1cccc(C(=O)Nc2ccc(S(=O)(=O)O)c3cc(S(=O)(=O)O)cc(S(=O)(=O)O)c23)c1`: the remaining activity was 88.6% (inactive).
The result for `O=c1cc(-c2ccccc2)[nH]c2nc(Cl)ccc12` reads 117% (inactive); that for `Cc1cccc(C)c1OCC(N)C(C)C` (centres undefined), 97.7% (inactive); that for `CNc1ncnc2c1ncn2[C@@H]1O[C@H](CO)[C@@H](O)[C@H]1O`, 125% (inactive).
The figure for `NC(=Nc1ccccc1)NC(=O)c1nc(Cl)c(N)nc1N` is 105% (inactive); for `CCOC(=O)c1cnc2c(cnn2CC)c1NN=C(C)C` it is 124% (inactive); for `N[C@@H](CS(=O)O)C(=O)O` it is 115% (inactive).
The result for `CC(COc1ccc(/C=C/c2ccccc2)cc1)[N+](C)(C)C` (centres undefined) reads 104% (inactive).
On to `NC(=O)c1cc[n+](CC2=C(C(=O)O)N3C(=O)[C@@H](NC(=O)[C@@H](c4ccccc4)S(=O)(=O)[O-])[C@H]3SC2)cc1`, for which the remaining activity is 107% (inactive).
The figure for `C(=C\c1ccccc1)/CN1CCN(C(c2ccccc2)c2ccccc2)CC1` is 113% (inactive).
For `COc1ccc(CC(C)NCC(O)c2ccc(O)c(NC=O)c2)cc1` (centres undefined), the remaining activity was 102% (inactive).
The figure for `OC[C@H]1O[C@@H](n2cnc3c(NCCc4ccccc4)ncnc32)[C@H](O)[C@@H]1O` is 92.7% (inactive); for `O=C(O)C1=CCNCC1` it is 95.2% (inactive).
The figure for `C[C@]12CCC(=O)C=C1CC[C@@H]1[C@@H]2C(=O)C[C@@]2(C)[C@H]1CC[C@]2(O)C(=O)CO` is 105% (inactive); for `CCn1ccnc1CC1COc2ccccc2O1` (centres undefined) it is 112% (inactive); for `Cc1ccc(O)c(N=Nc2ccccc2)n1` it is 82.6% (inactive).
The figure for `CSc1nc(N)c2ncn([C@@H]3O[C@H](COP(=O)(O)OP(=O)(O)OP(=O)(O)O)[C@H](O)C3O)c2n1` (some centres undefined) is 109% (inactive).
For `Cc1nc(N=Nc2ccc(S(=O)(=O)O)cc2S(=O)(=O)O)c(COP(=O)(O)O)c(C=O)c1O`, the remaining activity is 106% (inactive).
The result for `OCc1ccc(-c2nn(Cc3ccccc3)c3ccccc23)o1` reads 118% (inactive).
The result for `Cc1cccc(/C=C/c2ccccc2)n1` reads 81% (inactive).
